Where “and” joins values, the source holds several entries; their conditions need not be identical. Identical values can stand only once. More than one record can exist for a structure, and the calls need not agree. Calls of active or inactive are those of the source. How the source made its calls: active means hit-call score of the fitted dose curve at least 0.9, where 1 is the maximum; inactive means score below 0.9.
Experiments:
[1] = APR_HepG2_NuclearSize_72hr: Apredica 72-hour HepG2 Assay for Nuclear Size (AID 2282925); settings: high-content imaging, actives raise or lower the signal
Outline: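 Read-out: nuclear diameter from Hoechst 33342 images (ArrayScan, 20x, six fields/well), via cell-cycle image analysis. HepG2 were dosed 0.39–200 uM for 72 hr in 0.5% DMSO. Bidirectional fit relative to DMSO.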

[2] = ATG_CRE_CIS: Attagene CIS-FACTORIAL HepG2 Assay for human cAMP Responsive Element (CRE) binding protein 3 (AID 2282926); settings: HepG2 CRE cis-reporter, Attagene multiplexed mRNA; actives raise or lower the signal
Outline: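 Cells carrying cis-regulated reporter constructs respond through their own endogenous factors. After 24 h treatment, RNA is reverse-transcribed, amplified, labelled and sized by capillary electrophoresis; up- and down-regulation are both scored against vehicle.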

[3] = biological target: CCAAT/enhancer-binding protein beta (Homo sapiens) (UniProt P17676); assay: ATG_C_EBP_CIS: Attagene CIS-FACTORIAL HepG2 Assay for human CCAAT/Enhancer Binding Protein (C/EBP) beta (AID 2282927); settings: HepG2 Attagene cis-factorial transcription factor reporter; actives raise or lower the signal
Chain of CCAAT/enhancer-binding protein beta (Homo sapiens) (P17676 whole entry, looked up): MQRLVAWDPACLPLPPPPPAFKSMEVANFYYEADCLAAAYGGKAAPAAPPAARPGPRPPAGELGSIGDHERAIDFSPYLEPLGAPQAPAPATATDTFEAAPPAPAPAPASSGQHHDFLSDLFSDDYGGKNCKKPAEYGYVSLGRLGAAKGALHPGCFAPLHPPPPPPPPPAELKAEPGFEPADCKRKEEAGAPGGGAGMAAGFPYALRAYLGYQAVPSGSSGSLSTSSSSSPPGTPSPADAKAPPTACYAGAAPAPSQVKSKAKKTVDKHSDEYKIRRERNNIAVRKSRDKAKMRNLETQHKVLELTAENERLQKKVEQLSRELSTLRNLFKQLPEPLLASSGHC
Outline: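 HepG2, transient MRTU transfection, 24 h treatment. RT-PCR plus CE fluorescence; DMSO negative control, bidirectional fit.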

[4] = ATG_CMV_CIS: Attagene CIS-FACTORIAL HepG2 Assay for human CMV (Internal Marker) (AID 2282928); settings: HepG2 CMV promoter reporter, transcription factor profiling; actives raise or lower the signal;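 further: endpoint acts as a background internal control marker rather than a target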
Outline: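 24 h chemical treatment, HepG2 with transient multi-reporter transfection; RNA → oligo(dT) RT → PCR → 6-FAM extension → HpaI digest → CE fluorescence. Bidirectional fit, DMSO negative control.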

[5] = ATG_DR4_LXR_CIS: Attagene CIS-FACTORIAL HepG2 Assay for human Liver X Receptor (LXR), DR4 submotif (AID 2282929); settings: HepG2 Attagene DR4 cis-reporter, mRNA transcription; actives raise or lower the signal
Outline: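 Transiently transfected HepG2 liver cells; cis-regulated reporters; 24 h dosing. RT-PCR plus CE read-out of reporter mRNA. DMSO baseline, bidirectional curve fitting.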

[6] = biological target: Aryl hydrocarbon receptor (Homo sapiens) (UniProt P35869); assay: ATG_Ahr_CIS: Attagene CIS-FACTORIAL HepG2 Assay for human Aryl Hydrocarbon Receptor (Ahr) (AID 2282930); settings: HepG2 AhR cis-factorial reporter transcription; actives raise or lower the signal
Chain of Aryl hydrocarbon receptor (Homo sapiens) (P35869 whole entry, looked up): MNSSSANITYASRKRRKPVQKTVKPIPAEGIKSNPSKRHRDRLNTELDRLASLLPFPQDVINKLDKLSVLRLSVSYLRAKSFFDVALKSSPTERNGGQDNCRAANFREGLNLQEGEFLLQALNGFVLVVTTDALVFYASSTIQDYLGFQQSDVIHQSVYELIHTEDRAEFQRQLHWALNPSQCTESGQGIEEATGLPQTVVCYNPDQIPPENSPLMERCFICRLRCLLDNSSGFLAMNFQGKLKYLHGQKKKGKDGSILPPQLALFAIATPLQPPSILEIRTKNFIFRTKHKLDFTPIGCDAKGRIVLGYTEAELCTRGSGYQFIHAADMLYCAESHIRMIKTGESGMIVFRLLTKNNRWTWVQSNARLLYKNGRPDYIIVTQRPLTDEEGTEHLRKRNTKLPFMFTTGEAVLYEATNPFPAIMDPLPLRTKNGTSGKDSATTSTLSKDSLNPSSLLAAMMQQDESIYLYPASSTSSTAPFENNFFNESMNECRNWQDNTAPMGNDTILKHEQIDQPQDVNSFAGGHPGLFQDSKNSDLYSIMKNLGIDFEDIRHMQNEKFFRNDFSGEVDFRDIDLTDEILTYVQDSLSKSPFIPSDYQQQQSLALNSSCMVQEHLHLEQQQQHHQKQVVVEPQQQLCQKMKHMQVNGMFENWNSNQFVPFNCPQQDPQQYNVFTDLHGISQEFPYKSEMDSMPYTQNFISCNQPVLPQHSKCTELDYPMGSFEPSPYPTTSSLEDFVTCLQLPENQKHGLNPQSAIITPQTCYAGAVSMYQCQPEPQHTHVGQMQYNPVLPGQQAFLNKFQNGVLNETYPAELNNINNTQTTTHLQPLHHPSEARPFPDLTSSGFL
Outline: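 Endogenous factor activity is tracked through cis-promoter reporter units transfected into HepG2 cells. Transcript levels at 24 h are read by fluorescent RT-PCR and capillary electrophoresis, with activity in either direction scored relative to DMSO.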

[7] = ATG_AP_1_CIS: Attagene CIS-FACTORIAL HepG2 Assay for human Activator Protein 1 (AP-1) (AID 2282931); settings: HepG2 Attagene cis-factorial AP-1 reporter mRNA; actives raise or lower the signal
Outline: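 We transfected HepG2 cells transiently with a set of cis-regulated reporter transcription units, dosed them for 24 h, and quantified reporter mRNA via RT-PCR and capillary electrophoresis, scoring gain or loss of signal relative to DMSO.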

[8] = ATG_AP_2_CIS: Attagene CIS-FACTORIAL HepG2 Assay for human Activator Protein 2 (AP-2) (AID 2282932); settings: HepG2 AP-2 cis-reporter, Attagene transcription factor profiling; actives raise or lower the signal
Outline: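 Read-out: fluorescent reporter mRNA via RT-PCR and capillary electrophoresis, 24 h post-dose in transiently transfected HepG2. Endogenous factors drive cis-promoter reporters; gain or loss of signal fitted bidirectionally against DMSO.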

[9] = ATG_BRE_CIS: Attagene CIS-FACTORIAL HepG2 Assay for human Bone Morphogenetic Protein (BMP) Response Element (BRE) (AID 2282933); settings: HepG2 BMP response element reporter, Attagene transcription factor profiling; actives raise or lower the signal
Outline: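 Multiplexed cis-reporter assay, HepG2, 24 h exposure. mRNA from reporter units quantified via RT-PCR/CE; DMSO baseline; bidirectional curve fit.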

[10] = biological target: Transcription factor E2F1 (Homo sapiens) (UniProt Q01094); assay: ATG_E2F_CIS: Attagene CIS-FACTORIAL HepG2 Assay for human E2F Transcription Factor 1 (AID 2282935); settings: HepG2 Attagene cis-reporter, E2F reporter RNA transcripts; actives raise or lower the signal
Chain of Transcription factor E2F1 (Homo sapiens) (Q01094 whole entry, looked up): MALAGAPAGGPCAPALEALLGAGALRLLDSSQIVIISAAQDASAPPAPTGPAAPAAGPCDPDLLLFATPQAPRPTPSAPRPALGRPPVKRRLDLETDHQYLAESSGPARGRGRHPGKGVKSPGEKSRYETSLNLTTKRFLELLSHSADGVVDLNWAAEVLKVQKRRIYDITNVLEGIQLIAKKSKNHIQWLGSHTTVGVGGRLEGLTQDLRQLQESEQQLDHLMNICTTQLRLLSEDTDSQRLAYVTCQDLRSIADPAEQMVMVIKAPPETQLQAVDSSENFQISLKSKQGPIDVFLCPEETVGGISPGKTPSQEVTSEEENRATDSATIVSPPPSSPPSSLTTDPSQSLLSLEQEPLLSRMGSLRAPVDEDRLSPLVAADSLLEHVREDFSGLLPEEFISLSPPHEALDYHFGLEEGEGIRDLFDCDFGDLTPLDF
Outline: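 Transient MRTU transfection of HepG2; 24 h compound exposure; RNA → oligo(dT) RT → PCR → FAM label → HpaI cut → CE fluorescence. Gain/loss of signal fit against DMSO.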

[11] = ATG_E_Box_CIS: Attagene CIS-FACTORIAL HepG2 Assay for human Enhancer Box (E-box) (AID 2282936); settings: HepG2 E-box cis-reporter transcription, actives raise or lower the signal
Outline: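 Transiently transfected HepG2, endogenous TF-driven reporters, 24 h dosing. Readout: RT-PCR plus capillary electrophoresis of fluorescent reporter fragments. Gain or loss of signal fitted bidirectionally against DMSO baseline.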

[12] = ATG_EGR_CIS: Attagene CIS-FACTORIAL HepG2 Assay for human Early Growth Response 1 (EGR1) (AID 2282938); settings: HepG2 Attagene CIS-FACTORIAL EGR reporter mRNA; actives raise or lower the signal
Outline: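 Multiplexed cis-reporter system in human hepatoma HepG2 cells, transiently transfected. Cells are dosed for 24 h; reporter transcripts are amplified, fluorescently tagged and sized by capillary electrophoresis, with DMSO as negative control.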

[13] = ATG_M_19_CIS: Attagene CIS-FACTORIAL HepG2 Assay for M19 Transcription Factor (Internal Marker) (AID 2282939); settings: HepG2 Attagene CIS-FACTORIAL M19 internal marker reporter; actives raise or lower the signal
Outline: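 Signals come from fluorescence of labelled reporter-specific PCR fragments resolved by capillary electrophoresis, following 24 h treatment of HepG2 cells transfected with cis-promoter reporter units; activity was fitted in both directions relative to DMSO.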

[14] = ATG_ERE_CIS: Attagene CIS-FACTORIAL HepG2 Assay for Estrogen Response Element (ERE) (AID 2282940); settings: HepG2 ERE cis-reporter, Attagene RNA transcript; actives raise or lower the signal
Outline: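 Fluorescence of capillary-separated, FAM-labelled reporter cDNA fragments indicates reporter mRNA levels in HepG2 cells exposed to chemicals for 24 h. Transient transfection with cis-regulated units; data fitted in both directions against DMSO.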

[15] = ATG_Ets_CIS: Attagene CIS-FACTORIAL HepG2 Assay for human Erythroblast Transformation Specific (ETS) (AID 2282941); settings: HepG2 ETS cis-reporter transcription, actives raise or lower the signal
Outline: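 Cis-regulated reporter mRNA induction in HepG2 (transient transfection), 24 h exposure, RT-PCR plus capillary electrophoresis detection; DMSO serves as negative control and baseline.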

[16] = biological target: Hepatocyte nuclear factor 3-beta (Homo sapiens) (UniProt Q9Y261); assay: ATG_FoxA2_CIS: Attagene CIS-FACTORIAL HepG2 Assay for human Forkhead box A2 (FOXA2) (AID 2282942); settings: HepG2 cis-reporter transcription factor activity, 24 h; actives raise or lower the signal
Chain of Hepatocyte nuclear factor 3-beta (Homo sapiens) (Q9Y261 whole entry, looked up): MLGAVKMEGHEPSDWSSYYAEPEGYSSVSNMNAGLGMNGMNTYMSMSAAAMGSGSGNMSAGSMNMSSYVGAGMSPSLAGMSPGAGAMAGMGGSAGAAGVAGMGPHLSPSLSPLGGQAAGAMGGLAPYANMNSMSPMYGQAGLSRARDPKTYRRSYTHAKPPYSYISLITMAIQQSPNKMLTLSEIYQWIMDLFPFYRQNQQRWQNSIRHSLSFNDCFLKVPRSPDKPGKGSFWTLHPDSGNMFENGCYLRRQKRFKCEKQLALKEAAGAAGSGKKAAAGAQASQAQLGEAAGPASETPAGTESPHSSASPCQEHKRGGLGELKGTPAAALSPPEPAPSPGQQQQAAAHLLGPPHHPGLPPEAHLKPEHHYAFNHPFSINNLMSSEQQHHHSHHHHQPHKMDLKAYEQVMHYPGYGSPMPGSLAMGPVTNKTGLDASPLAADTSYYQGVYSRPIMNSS
Outline: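 Multiplexed cis-element reporter assay in transiently transfected HepG2. Twenty-four hours post-dosing, RNA was reverse-transcribed, amplified, FAM-labelled, HpaI-digested and separated by CE. Activity gain or loss relative to DMSO.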

[17] = ATG_FoxO_CIS: Attagene CIS-FACTORIAL HepG2 Assay for human Forkhead box O (FoxO) (AID 2282943); settings: HepG2 Attagene cis-reporter, FoxO element, mRNA; actives raise or lower the signal
Outline: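 Transfected HepG2 reporter cells exposed to test chemical for 24 h; reporter RNA measured by reverse transcription, PCR and fluorescent capillary electrophoresis; curves fitted for increases and decreases against DMSO.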

[18] = ATG_GATA_CIS: Attagene CIS-FACTORIAL HepG2 Assay for human GATA Binding Protein (AID 2282944); settings: HepG2 GATA cis-element reporter, Attagene multiplex mRNA; actives raise or lower the signal
Outline: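 After transfecting HepG2 cells with multiple cis-regulated reporter units, chemicals are dosed for 24 h; isolated RNA undergoes RT-PCR and fluorescent labeling before capillary electrophoresis, with activity expressed against DMSO.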

[19] = biological target: Retinoic acid receptor alpha (Homo sapiens) (UniProt P10276); assay: ATG_DR5_RAR_CIS: Attagene CIS-FACTORIAL HepG2 Assay for human Retinoic Acid Receptor Alpha (RARE), DR5 submotif (AID 2282934); settings: HepG2 Attagene cis-factorial RARE DR5 reporter, mRNA; actives raise or lower the signal;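 on AC50: reporter responds to endogenous RAR alpha beta and gamma in HepG2 not RARA alone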
Chain of Retinoic acid receptor alpha (Homo sapiens) (P10276 whole entry, looked up): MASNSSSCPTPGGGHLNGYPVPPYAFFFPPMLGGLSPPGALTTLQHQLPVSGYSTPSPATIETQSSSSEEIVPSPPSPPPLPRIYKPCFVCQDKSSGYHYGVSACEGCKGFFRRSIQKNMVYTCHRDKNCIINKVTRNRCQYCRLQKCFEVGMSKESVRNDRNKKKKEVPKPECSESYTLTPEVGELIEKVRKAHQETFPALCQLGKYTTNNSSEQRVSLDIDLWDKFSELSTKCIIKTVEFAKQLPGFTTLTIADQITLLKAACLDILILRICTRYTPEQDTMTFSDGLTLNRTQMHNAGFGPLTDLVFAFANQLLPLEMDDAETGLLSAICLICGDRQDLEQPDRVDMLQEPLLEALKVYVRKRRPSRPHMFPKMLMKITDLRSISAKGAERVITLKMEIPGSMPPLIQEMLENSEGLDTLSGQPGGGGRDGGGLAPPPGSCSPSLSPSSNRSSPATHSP
Outline: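 After 24 h of chemical exposure, transiently transfected HepG2 cells were lysed for total RNA; the DR5-regulated reporter transcript was quantified via RT-PCR and capillary electrophoresis, with activity fitted bidirectionally against DMSO.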

[20] = ATG_M_61_CIS: Attagene CIS-FACTORIAL HepG2 Assay for M61 Transcription Factor (Internal Marker) (AID 2282937); settings: HepG2 Attagene CIS-FACTORIAL M61 internal marker reporter; actives raise or lower the signal
Outline: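 Multiplexed reporter mRNA assay, HepG2 human hepatoma cells, 24 h treatment. Signal: FAM-labelled, HpaI-digested RT-PCR fragments by CE. Fit: bidirectional, baseline DMSO.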

Measured: AC50

CC[C@H](c1ccc(O)cc1)[C@@H](CC)c1ccc(O)cc1
inactive: [1] | [2] | [3] | [5] | [6] | [8] | [9] | [10] | [11] | [12] | [13] | [15] | [16] | [17] | [18]
active: [4] 12.5 µM and 11.1 µM and 7.79 µM | [5] 11.1 µM and 11 µM | [7] 11.1 µM and 7.83 µM and 9.21 µM | [12] 11.1 µM | [14] 1.02 nM and 3.79 nM and 1.01 nM

ClC1=C(Cl)C(Cl)(Cl)C(Cl)=C1Cl
inactive: [1] | [2] | [3] | [4] | [5] | [6] | [7] | [8] | [9] | [19] | [10] | [11] | [20] | [13] | [14] | [16] | [17] | [18]
active: [2] 11.9 µM | [3] 16.9 µM | [4] 11.1 µM | [5] 6.59 µM | [6] 8.81 µM | [19] 21.4 µM | [11] 6.36 µM | [12] 17.8 µM and 6.6 µM | [15] 17.7 µM and 16.2 µM | [17] 16.1 µM

Oc1cc2ccccc2c2ccccc12
inactive: all assays above

O=C(/C=C/c1ccc(O)cc1)CC(=O)/C=C/c1ccc(O)cc1
active: [1] 49.4 µM | [4] 77.7 µM | [5] 18.9 µM | [7] 62 µM | [8] 100 µM | [11] 26.7 µM | [12] 11.5 µM
not listed: [20]
inactive: all other assays above

FC(F)(I)C(F)(F)C(F)(F)C(F)(F)C(F)(F)C(F)(F)I
active: [4] 9.48 µM | [12] 16.4 µM | [14] 19.2 nM | [15] 18.3 µM | [17] 17.4 µM
not listed: [1] | [20]
inactive: all other assays above

C#C[C@]1(O)CC[C@H]2[C@@H]3CCC4=CC(=O)CC[C@@H]4[C@H]3CC[C@@]21C
active: [6] 71.5 µM and 50 µM
inactive: [1] | [2] | [3] | [4] | [6] | [7] | [8] | [9] | [19] | [10] | [11] | [20] | [12] | [13] | [15] | [17] | [18]

C[C@@H]1C[C@H]2[C@@H]3CCC4=CC(=O)C=C[C@]4(C)[C@@]3(F)[C@@H](O)C[C@]2(C)[C@@]1(O)C(=O)COP(=O)(O)O
active: [1] 1.84 µM
not listed: [19] | [20]
inactive: all other assays above

Oc1cccc(O)c1
active: [9] 29.7 µM
not listed: [20]
inactive: all other assays above

CCCCCCCCCCCCCC[N+](C)(C)C
active: [4] 15.2 µM | [5] 16.6 µM | [7] 6.78 µM and 7.32 µM | [9] 13.1 µM and 4.06 µM | [12] 11.1 µM
inactive: [2] | [3] | [4] | [5] | [6] | [8] | [19] | [10] | [11] | [20] | [12] | [13] | [14] | [15] | [16] | [17] | [18]

CN(C)C=O
not listed: [20]
inactive: all other assays above

COCC(C)O (configuration not stated)
not listed: [19] | [20]
inactive: all other assays above

CCc1ccc(CCOc2ccc(CC3SC(=O)NC3=O)cc2)nc1 (configuration not stated)
active: [14] 19.8 µM and 41.4 µM
not listed: [19] | [20]
inactive: all other assays above

From PubChem BioAssay (EPA / NIEHS)
